# From PubChem BioAssay
# Active and inactive are the calls of the source. Unless noted, how the calls were made is not given here.
# Key:
# [1] = anti-His antibody binders, primary screen, artefact control for SMM control protein annotation, biochemical, small-molecule microarray, 635 nm fluorescence (AID 1128); conditions: anti-His Alexa647 antibody binding, higher = more signal;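 further: score merges feature fluorescence with signal-to-noise for each printed compound spot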
# [2] = system: Human papillomavirus type 1a E7 protein (residues 1-88); experiment: HPV1a E7 small-molecule binders, primary screen, biochemical, small-molecule microarray, residues 1-88, 635 nm (AID 1129); conditions: small-molecule microarray binding, fluorescence 635 nm; higher = more signal
# [3] = target: Focal adhesion kinase 1 (Homo sapiens) (UniProt Q05397); experiment: small-molecule microarray binders of FAK, primary screen, biochemical, 635/667 nm fluorescence, BSA, DTT (AID 1130); conditions: PTK2 binding, 635 nm fluorescence, higher = more signal;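 further: composite of spot emission at 667 nm and signal to noise over triplicate slides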
# [4] = system: Fibrinogen (Alexa647-labelled); experiment: fibrinogen binders on compound microarrays, profiling panel, artefact control for SMM control-protein annotation, biochemical, small-molecule microarray, 635/667 nm fluorescence (AID 1131); conditions: fibrinogen-A647 binding fluorescence, higher = more signal;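 further: z-score merges 667 nm fluorescence with per-spot signal-to-noise over triplicate slides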
# [5] = target: Follistatin (Homo sapiens) (UniProt P19883); experiment: follistatin binders on small-molecule microarrays, primary screen, biochemical, small-molecule microarray, 635/667 nm fluorescence (AID 1132); conditions: FST binding, 635 nm fluorescence, higher = more signal
# [6] = target: Fibroblast growth factor 2 (Homo sapiens) (UniProt P09038); experiment: FGF2 binders on small-molecule microarrays, primary screen, biochemical, small-molecule microarray, 635/667 nm fluorescence (AID 1133); conditions: small-molecule microarray binding, FGF2, fluorescence 635/667; higher = more signal
# [7] = mitochondrial membrane potential change in A549 cells, profiling panel, cell-based, JC-1 fluorescence, basal, 24 h, 100 nL (AID 1138); conditions: higher = more signal;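 further: A549 lung adenocarcinoma cells under basal conditions with no added stimulus; test concentration not given here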
# Lefty1 = Lefty1 binders on small-molecule microarrays, primary screen, biochemical, small-molecule microarray, 635/667 nm fluorescence (AID 1139); conditions: small-molecule microarray binding, fluorescence 635/667; higher = more signal
# [8] = system: wheat germ agglutinin (Triticum aestivum), Alexa647-labelled; experiment: wheat germ agglutinin binders on compound microarrays, profiling panel, artefact control for SMM control-protein annotation, biochemical, small-molecule microarray, 635/667 nm fluorescence (AID 1140); conditions: WGA-A647 binding, 635 nm fluorescence, higher = more signal;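 further: score merges 667 nm feature emission with signal to noise over triplicate slides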
# [9] = target: Luciferin 4-monooxygenase (Photinus pyralis) (UniProt P08659); experiment: firefly luciferase enzyme inhibitors, primary screen, biochemical, luminescence, purified enzyme, 2006 set (AID 1141); conditions: SteadyGlo luminescence, 30 min, higher = more signal, called active from +8 up or from −8 down;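 further: cell-free assay with purified firefly luciferase at 100 ng per well in PBS; test concentration not given here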
# [10] = system: Wnt5a (protein binding on small-molecule microarray); experiment: Wnt5a binders on small-molecule microarray, primary screen, biophysical, 635/667 nm fluorescence (AID 1142); conditions: 635 nm fluorescence, higher = more signal;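 further: fluorescence read at 667 nm with signal to noise per printed feature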
# [11] = cell viability in Huh7 cells, primary screen, cytotoxicity control for HCV replication inhibitor project, CellTiter-Glo luminescence, basal, 48 h (AID 1143); conditions: Huh7 HCV replicon, higher = more signal, called active from +8 up or from −8 down;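 further: Huh7 hepatoma cells carrying a hepatitis C replication reporter with no stimulus; test concentration not given here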
# [12] = P. aeruginosa biofilm formation inhibitors, primary screen, PAO1 strain, BacTiter-Glo luminescence, LB-PBS (AID 1144); conditions: 12 h, higher = more signal
# [13] = CREB reporter modulators without forskolin, primary screen, cell-based, PC12, CRE-LacZ reporter, unstimulated (AID 1145); conditions: no forskolin, luminescence, 4.5 h, higher = more signal, called active from +8 up or from −8 down
# [14] = CREB reporter modulators under forskolin, primary screen, cell-based, PC12, CRE-LacZ reporter, forskolin-stimulated (AID 1146); conditions: luminescence, 4.5 h, higher = more signal, called active from +8 up or from −8 down;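 further: PC12 cells with 6xCRE LacZ reporter stimulated by forskolin 10 µM; beta-galactosidase reporter signal reflecting CREB driven transcription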
# [15] = target: Streptavidin (Streptomyces avidinii) (UniProt P22629); experiment: streptavidin binders on small-molecule microarray, primary screen, artefact control for SMM compound annotation, biophysical, 635/667 nm fluorescence (AID 1147); conditions: streptavidin binding, higher = more signal;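 further: signal reflects streptavidin binding to arrayed compounds as a control protein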
# [16] = small-molecule binders of probe aInhba, primary screen, biochemical, small-molecule microarray, 635/667 nm fluorescence (AID 1148); conditions: higher = more signal;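 further: score merges 667nm spot fluorescence with signal-to-noise for antibody binding to printed compounds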
# Torsin-1A (Homo sapiens) [17] = target: Torsin-1A (Homo sapiens) (UniProt O14656); experiment: torsin A binders from cell lysate, primary screen, small-molecule microarray, wild-type, 635/667 nm (AID 1149); conditions: COS7 hTOR1A-WT lysate, 635 nm fluorescence, higher = more signal
# Torsin-1A (Homo sapiens) [18] = target: Torsin-1A (Homo sapiens) (UniProt O14656); experiment: small-molecule binders of mutant TOR1A in lysate, primary screen, cell lysate, small-molecule microarray, COS7 lysate, 635/667 nm fluorescence (AID 1150); conditions: COS7 hTOR1A mutant lysate, 635 nm fluorescence, higher = more signal;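 further: score pools 667 nm emission and signal to noise measuring lysate protein binding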
# [19] = system: Sonic hedgehog protein (Shh); experiment: small-molecule binders of Shh protein, primary screen, biochemical, small-molecule microarray, 635/667 nm fluorescence (AID 1151); conditions: small-molecule microarray binding, 635 nm fluorescence; higher = more signal;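 further: Shh protein binding to compounds spotted on small-molecule microarray slides; score combines spot fluorescence intensity with signal-to-noise across triplicate slides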
# Streptavidin (Streptomyces avidinii), sequence (P22629 whole entry, looked up): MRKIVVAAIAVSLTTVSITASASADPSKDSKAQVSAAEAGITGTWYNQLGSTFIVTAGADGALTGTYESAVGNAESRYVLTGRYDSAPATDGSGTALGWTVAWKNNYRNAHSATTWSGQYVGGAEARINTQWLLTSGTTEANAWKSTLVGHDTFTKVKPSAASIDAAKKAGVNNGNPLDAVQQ
# Focal adhesion kinase 1 (Homo sapiens), sequence (Q05397 whole entry, looked up): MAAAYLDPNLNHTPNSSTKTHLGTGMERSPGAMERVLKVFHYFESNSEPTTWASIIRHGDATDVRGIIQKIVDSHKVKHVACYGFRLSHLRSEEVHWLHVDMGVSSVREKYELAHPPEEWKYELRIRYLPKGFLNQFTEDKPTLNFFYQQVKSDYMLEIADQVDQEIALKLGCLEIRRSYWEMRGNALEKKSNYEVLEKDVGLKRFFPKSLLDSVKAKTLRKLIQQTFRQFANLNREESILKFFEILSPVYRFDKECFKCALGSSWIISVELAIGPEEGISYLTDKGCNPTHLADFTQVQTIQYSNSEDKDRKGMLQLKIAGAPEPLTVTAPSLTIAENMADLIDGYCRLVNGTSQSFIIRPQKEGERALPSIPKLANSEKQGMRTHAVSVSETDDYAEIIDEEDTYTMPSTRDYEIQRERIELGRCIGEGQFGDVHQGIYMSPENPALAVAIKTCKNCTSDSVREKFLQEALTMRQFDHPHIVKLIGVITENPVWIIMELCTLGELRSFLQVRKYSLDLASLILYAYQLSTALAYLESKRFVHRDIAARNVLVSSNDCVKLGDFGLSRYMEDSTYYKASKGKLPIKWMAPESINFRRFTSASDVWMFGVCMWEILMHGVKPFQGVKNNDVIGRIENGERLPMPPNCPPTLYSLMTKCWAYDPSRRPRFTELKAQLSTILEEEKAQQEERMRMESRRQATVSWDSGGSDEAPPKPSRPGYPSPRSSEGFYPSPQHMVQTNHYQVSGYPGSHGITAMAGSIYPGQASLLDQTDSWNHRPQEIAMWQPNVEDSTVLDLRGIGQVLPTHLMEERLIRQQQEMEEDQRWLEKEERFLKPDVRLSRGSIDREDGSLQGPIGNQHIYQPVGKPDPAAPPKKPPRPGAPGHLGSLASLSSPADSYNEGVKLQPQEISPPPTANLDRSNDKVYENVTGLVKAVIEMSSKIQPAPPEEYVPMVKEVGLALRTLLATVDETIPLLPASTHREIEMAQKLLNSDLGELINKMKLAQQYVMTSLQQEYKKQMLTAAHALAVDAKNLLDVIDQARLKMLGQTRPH
# Fibroblast growth factor 2 (Homo sapiens), sequence (P09038 whole entry, looked up): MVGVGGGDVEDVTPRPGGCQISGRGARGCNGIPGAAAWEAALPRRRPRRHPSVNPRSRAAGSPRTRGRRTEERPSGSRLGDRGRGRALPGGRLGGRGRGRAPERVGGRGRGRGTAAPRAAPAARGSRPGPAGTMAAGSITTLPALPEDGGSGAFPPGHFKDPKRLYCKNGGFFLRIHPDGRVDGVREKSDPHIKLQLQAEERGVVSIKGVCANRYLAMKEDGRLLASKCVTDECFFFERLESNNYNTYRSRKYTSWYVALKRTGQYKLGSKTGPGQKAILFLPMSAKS
# Luciferin 4-monooxygenase (Photinus pyralis), sequence (P08659 whole entry, looked up): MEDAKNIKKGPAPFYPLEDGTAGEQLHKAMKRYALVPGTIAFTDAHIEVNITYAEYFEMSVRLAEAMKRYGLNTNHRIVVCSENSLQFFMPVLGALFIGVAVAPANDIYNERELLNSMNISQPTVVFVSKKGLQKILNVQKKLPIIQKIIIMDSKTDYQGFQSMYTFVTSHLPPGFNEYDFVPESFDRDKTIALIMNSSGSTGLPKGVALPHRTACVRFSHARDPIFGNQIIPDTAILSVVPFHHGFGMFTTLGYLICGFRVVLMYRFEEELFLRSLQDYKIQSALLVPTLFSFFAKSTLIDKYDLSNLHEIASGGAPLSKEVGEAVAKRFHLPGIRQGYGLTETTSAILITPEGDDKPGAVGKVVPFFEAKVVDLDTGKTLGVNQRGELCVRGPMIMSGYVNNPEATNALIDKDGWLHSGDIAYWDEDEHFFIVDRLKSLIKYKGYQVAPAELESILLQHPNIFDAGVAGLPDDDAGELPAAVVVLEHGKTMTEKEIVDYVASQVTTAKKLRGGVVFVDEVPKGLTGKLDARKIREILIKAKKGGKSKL
# Follistatin (Homo sapiens), sequence (P19883 whole entry, looked up): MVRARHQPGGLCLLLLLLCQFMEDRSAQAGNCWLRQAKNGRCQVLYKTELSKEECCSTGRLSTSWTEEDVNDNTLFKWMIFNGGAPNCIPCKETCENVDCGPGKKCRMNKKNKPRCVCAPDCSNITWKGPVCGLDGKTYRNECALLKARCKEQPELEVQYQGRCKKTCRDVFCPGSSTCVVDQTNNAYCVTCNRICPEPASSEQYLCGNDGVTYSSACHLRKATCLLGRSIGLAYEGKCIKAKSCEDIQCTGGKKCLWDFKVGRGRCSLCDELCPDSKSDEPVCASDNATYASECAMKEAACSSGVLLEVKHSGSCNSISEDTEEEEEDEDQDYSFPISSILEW
# Torsin-1A (Homo sapiens), sequence (O14656 whole entry, looked up): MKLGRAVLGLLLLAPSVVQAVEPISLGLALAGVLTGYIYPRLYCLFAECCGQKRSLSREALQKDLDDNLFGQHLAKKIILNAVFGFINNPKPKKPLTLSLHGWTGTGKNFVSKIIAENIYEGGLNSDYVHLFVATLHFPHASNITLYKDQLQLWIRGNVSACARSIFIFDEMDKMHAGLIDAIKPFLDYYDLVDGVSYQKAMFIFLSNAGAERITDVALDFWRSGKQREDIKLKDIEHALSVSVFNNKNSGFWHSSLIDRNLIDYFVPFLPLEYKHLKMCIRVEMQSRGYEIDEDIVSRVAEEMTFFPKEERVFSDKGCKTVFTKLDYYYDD
SMILES,composite z-score [1],composite z-score [2],composite z-score [3],composite z-score [4],composite z-score [5],composite z-score [6],z-score [7],composite z-score (Lefty1),composite z-score [8],z-score [9],composite z-score [10],z-score [11],z-score [12],z-score [13],z-score [14],composite z-score [15],composite z-score [16],composite z-score (Torsin-1A (Homo sapiens) [17]),composite z-score (Torsin-1A (Homo sapiens) [18]),composite z-score [19]
O=C(N1CCOCC1)[C@@]1(Cc2ccccc2)COC(c2ccc(OCCCO)cc2)=N1,2.69,1.23,0.674,0.767,-0.119,-0.445,-1.04,-1.1,0.603,-0.276 (inactive),0.242,-5.19 (inactive),-0.446 (inactive),0.484 (inactive),-2.35 (inactive),0.647,0.0422,0.315,1.02,-1.05
CCOC(=O)C1=CC[C@@H](c2ccccc2)N(S(=O)(=O)c2ccc(C)cc2)[C@H]1c1ccccc1I,1.5,1.21,0.475,0.995,0.923,0.184,1.27,-0.163,1.01,1.55 (inactive),0.296,-2.69 (inactive),0.366 (inactive),0.566 (inactive),-0.226 (inactive),0.864,0.849,-0.315,0.507,0.239
O=C1O[C@@H](c2ccccc2)[C@@H](c2ccccc2)N2[C@@H](c3ccc(OCCO)cc3)[C@]3(C(=O)Nc4ccc(C#CCCO)cc43)[C@@H](C(=O)O)[C@H]12,2.76,1.14,0.453,0.95,1.11,0.871,0.329,0.45,1.14,-1.71 (inactive),0.529,-0.579 (inactive),-0.155 (inactive),-0.761 (inactive),-0.0408 (inactive),1.84,1.34,0.892,0.203,0.688
COc1ccc([Si](C)(C)[C@@H]2[C@@H](CC(=O)N3CCC[C@H]3CO)O[C@]3(C(=O)N(Cc4cccc(N5CCCCC5=O)c4)c4ccccc43)[C@H]2C)cc1,2.54,1.03,0.0576,0.641,0.767,0.473,0.218,1.23,0.307,-1.86 (inactive),-0.104,-2.77 (inactive),-0.331 (inactive),0.105 (inactive),-0.95 (inactive),-0.164,-0.176,0.594,0.81,1.68
O=C(NCC(O)CO)[C@@]1(CCS(=O)(=O)c2ccccc2)N=C(c2ccc(OCCCO)cc2)O[C@H]1c1ccccc1 (stereo not given in full),1.9,1.23,1.38,0.993,1.33,-0.0831,-0.503,-1.02,0.762,-0.845 (inactive),0.274,-3.75 (inactive),-0.513 (inactive),0.675 (inactive),-1.04 (inactive),1.4,0.212,0.449,1.23,-1.04
COC(=O)[C@@]1(Cc2ccc(OC)cc2)[C@H]2c3cc(C(=O)N4CCCC4)n(Cc4ccc(Cl)c(C(F)(F)F)c4)c3C[C@H]2CN1C(=O)c1ccccc1,1.27,1.19,0.421,0.972,1.34,0.433,1.38,0.125,1.07,0.166 (inactive),0.344,-3.32 (inactive),0.237 (inactive),0.0143 (inactive),-0.218 (inactive),1.59,0.728,0.557,1.28,-0.152
C=CCN1Cc2ccccc2[C@H]2OC(c3ccc(OCCCO)cc3)=N[C@@]2(CCS(=O)(=O)c2ccccc2)C1=O,2.05,1.22,0.621,0.0869,1.37,1.37,0.35,0.507,0.77,-0.884 (inactive),1.07,-2.3 (inactive),0.477 (inactive),1.44 (inactive),-1.27 (inactive),0.22,0.275,0.695,1.26,1.28
CN1C(=O)C2C=CC(C(O)c3ccc(-c4ccccc4)s3)N(NC(=O)OC(C)(C)C)C2C1=O (stereo not given),0.847,1.14,0.154,1.04,0.807,0.498,0.237,-0.0773,0.904,0.626 (inactive),-0.423,0.531 (inactive),0.146 (inactive),0.436 (inactive),-0.0651 (inactive),1.38,0.0069,-0.043,0.564,0.0221
O=C1[C@@H]2[C@@H](CC(COc3ccccc3)=C([C@H](O)CCc3ccccc3)[C@@H]2CO)C(=O)N1Cc1ccccc1,1.71,0.332,1.2,0.724,0.561,0.175,2.07,0.715,0.124,-0.172 (inactive),-0.0252,-2.37 (inactive),-0.423 (inactive),4.74 (inactive),0.831 (inactive),0.541,-0.274,-0.19,0.167,0.801
O=C(NCc1ccc(F)cc1)[C@H]1C[C@H]2C(=O)N3CCC[C@H]3C(=O)N2[C@H]1c1ccc(O)cc1,-0.279,-0.825,-0.753,0.137,0.699,0.75,-0.0591,-0.557,-0.554,-0.0877 (inactive),-0.216,-2.87 (inactive),0.893 (inactive),1.24 (inactive),-0.677 (inactive),-1.32,-0.443,0.264,0.202,0.546
